Data published in PubChem BioAssay (NCI).
This is part of a sample that, as a whole, favours compounds with a hit. Of some 79,000 tested, about 15% had one in any assay. Active and inactive are the calls of the source. Rule as the data show it: active = growth inhibition above about 70%; inactive = the rest.

Tests used:
[1] = NCI Yeast Anticancer Drug Screen. Data for the rad52 strain (AID 147);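 also: 0% = growth of vehicle-treated control cultures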; details: S. cerevisiae rad52 mutant growth inhibition, active compounds read high
In short: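 Genetically altered yeast (DNA damage repair defect) treated with compound; inhibition calculated relative to vehicle.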

[2] = NCI Yeast Anticancer Drug Screen. Data for the wt1 strain (AID 149);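 also: 0% = growth of vehicle-treated wt1 cultures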; details: S. cerevisiae wt1 strain (SPY 50644) growth inhibition, active compounds read high
In short: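 Readout: yeast growth inhibition, normalised to vehicle controls, in the wt1 strain exposed to test compounds.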

[3] = NCI Yeast Anticancer Drug Screen. Data for the rad50EPP+ strain (AID 151);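 also: 0% = growth of vehicle-treated control cultures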; details: S. cerevisiae rad50 mutant strain, active compounds read high
In short: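 Strain rad50EPP+; compound exposure; % growth inhibition vs vehicle.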

[4] = NCI Yeast Anticancer Drug Screen. Data for the mgt1 strain (AID 153); details: S. cerevisiae mgt1 mutant growth inhibition, active compounds read high
In short: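 Read-out: yeast growth inhibition vs vehicle control. Strain mgt1, drawn from a panel altered in DNA damage repair or cell cycle control.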

[5] = NCI Yeast Anticancer Drug Screen. Data for the rad50 strain (AID 155);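 also: 0% = growth of vehicle-only cultures of the same strain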; details: S. cerevisiae rad50 strain growth inhibition, active compounds read high
In short: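 Compounds were tested on a yeast strain with an engineered DNA damage repair alteration; the reported value is growth inhibition normalised to vehicle treatment.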

[6] = NCI Yeast Anticancer Drug Screen. Data for the mec2-1 strain (AID 157); details: S. cerevisiae mec2-1 strain, active compounds read high
In short: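 Cells of the genetically defined mec2-1 yeast strain are incubated with test compound. Inhibition of growth is calculated against vehicle-treated controls.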

[7] = NCI Yeast Anticancer Drug Screen. Data for the rad14 strain (AID 159);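 also: 0% = growth of vehicle-treated control cultures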; details: S. cerevisiae rad14 strain growth inhibition, active compounds read high
In short: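 Compound-treated yeast with a defined DNA-repair lesion; growth inhibition normalised to vehicle-treated cultures.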

[8] = NCI Yeast Anticancer Drug Screen. Data for the sgs1 mgt1 strain (AID 161);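 also: 0% = growth of cultures given vehicle only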; details: S. cerevisiae sgs1 mgt1 strain, active compounds read high
In short: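 Mutant yeast exposed to compound; growth scored against vehicle-only wells.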

[9] = NCI Yeast Anticancer Drug Screen. Data for the CLN2oe strain (AID 163);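 also: 0% = growth of vehicle-only control cultures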; details: S. cerevisiae CLN2oe strain, active compounds read high
In short: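 Strain altered in cell-cycle control, incubated with compound; growth compared to solvent-treated controls.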

[10] = NCI Yeast Anticancer Drug Screen. Data for the cln2 rad14 strain (AID 165);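 also: 0% = growth equal to vehicle treated cultures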; details: S. cerevisiae cln2 rad14 strain, active compounds read high
In short: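 The screen exposed genetically defined yeast (cln2 rad14) to test compounds and scored growth inhibition relative to vehicle-treated controls.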

[11] = NCI Yeast Anticancer Drug Screen. Data for the bub3 strain (AID 167); details: S. cerevisiae bub3 mutant strain, active compounds read high
In short: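 Growth of a checkpoint-deficient yeast mutant is measured after compound exposure. Values represent inhibition relative to vehicle.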

[12] = NCI Yeast Anticancer Drug Screen. Data for the wt2 strain (AID 169);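 also: 0% = growth of vehicle-treated yeast cultures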; details: S. cerevisiae wt2 strain growth inhibition, active compounds read high
In short: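 Steps: yeast strain treated with compound; growth recorded; inhibition calculated relative to cultures given vehicle alone.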

[13] = NCI Yeast Anticancer Drug Screen. Data for the mlh1 strain (AID 171);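 also: 0% = growth of vehicle-treated control cultures of the same strain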; details: S. cerevisiae mlh1 strain growth inhibition, active compounds read high
In short: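 Yeast screen: mutant strain plus compound, growth scored against vehicle control wells.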

[14] = NCI Yeast Anticancer Drug Screen. Data for the sgs1 strain (AID 173);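 also: 0% = growth of vehicle-only control cultures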; details: S. cerevisiae sgs1 mutant, active compounds read high
In short: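 Inhibition of yeast growth served as the measure. The mutant strain was treated with each compound, and growth was normalised to cultures receiving vehicle alone.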

[15] = NCI Yeast Anticancer Drug Screen. Data for the mlh1 rad18 strain (AID 175); details: S. cerevisiae mlh1 rad18 strain growth inhibition, active compounds read high
In short: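 Compound-treated yeast growth, normalised to vehicle controls. Strain bears defined DNA repair mutations.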

[16] = NCI Yeast Anticancer Drug Screen. Data for the rad18 strain (AID 177); details: S. cerevisiae rad18 mutant growth inhibition, active compounds read high
In short: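 Inhibition values reflect reduced yeast growth compared with vehicle-treated controls, using a strain engineered with a DNA damage repair defect.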

[17] = at 5.0 µM (retest, dose inferred, filed as 0.5)
[18] = at 50.0 µM (retest, dose inferred, filed as 5.0)

Measured: growth inhibition

Cc1ccc(Cl)c2[nH]c(-c3ccccc3)cc(=O)c12
inactive: [1]; at 1.2 µM -1% | [1]; at 3.7 µM -1% | [1]; at 11.0 µM 1% | [1]; at 33.0 µM 2% | [1]; at 100.0 µM 3% | [2]; at 1.2 µM -3% | [2]; at 3.7 µM -3% | [2]; at 11.0 µM -4% | [2]; at 33.0 µM -2% | [2]; at 100.0 µM 0% | [3]; at 1.2 µM 1% | [3]; at 3.7 µM 2% | [3]; at 11.0 µM 6% | [3]; at 33.0 µM 9% | [3]; at 100.0 µM 6% | [4]; at 1.2 µM -5% | [4]; at 3.7 µM -3% | [4]; at 11.0 µM 19% | [4]; at 33.0 µM -25% | [4]; at 100.0 µM -4% | [5]; at 1.2 µM -1% | [5]; at 3.7 µM 0% | [5]; [17] -10% | [5]; at 11.0 µM -29% | [5]; at 33.0 µM 0% | [5]; [18] 13% | [5]; at 50.0 µM 29.2% | [5]; at 100.0 µM 0% | [6]; at 1.2 µM 0% | [6]; at 3.7 µM -3% | [6]; [17] -11% | [6]; at 11.0 µM 0% | [6]; at 33.0 µM -2% | [6]; [18] 10% | [6]; at 50.0 µM 40.6% | [6]; at 100.0 µM 0% | [7]; at 1.2 µM -2% | [7]; at 3.7 µM -6% | [7]; at 11.0 µM -2% | [7]; at 33.0 µM -12% | [7]; at 100.0 µM 1% | [8]; [17] -28% | [8]; [18] 12% | [8]; at 50.0 µM 55.5% | [9]; at 1.2 µM 0% | [9]; at 3.7 µM -5% | [9]; at 11.0 µM -1% | [9]; at 33.0 µM -5% | [9]; at 100.0 µM 1% | [10]; [17] -9% | [10]; [18] -2% | [10]; at 50.0 µM 13.4% | [11]; at 1.2 µM -2% | [11]; at 3.7 µM -2% | [11]; [17] -17% | [11]; at 11.0 µM 7% | [11]; at 33.0 µM 0% | [11]; at 100.0 µM 2% | [12]; at 1.2 µM -2% | [12]; at 3.7 µM -1% | [12]; at 11.0 µM -1% | [12]; at 33.0 µM -1% | [12]; at 100.0 µM -1% | [13]; at 1.2 µM 0% | [13]; at 3.7 µM -2% | [13]; at 11.0 µM -4% | [13]; at 33.0 µM -2% | [13]; at 100.0 µM 0% | [14]; at 1.2 µM -3% | [14]; at 3.7 µM -4% | [14]; at 11.0 µM -4% | [14]; at 33.0 µM -3% | [14]; at 100.0 µM 0% | [15]; [17] -18% | [15]; at 50.0 µM 62.8% | [16]; at 1.2 µM -5% | [16]; at 3.7 µM -1% | [16]; at 11.0 µM -6% | [16]; at 33.0 µM -24% | [16]; at 100.0 µM 14%
active: [11]; [18] 93% | [11]; at 50.0 µM 72% | [15]; [18] 94%

Nc1nc(Cl)c(Cl)c(Cl)n1
active: [1]; at 33.0 µM 88% | [1]; at 100.0 µM 99% | [2]; at 100.0 µM 99% | [3]; at 11.0 µM 89% | [3]; at 33.0 µM 93% | [3]; at 100.0 µM 99% | [4]; at 33.0 µM 90% | [4]; at 100.0 µM 99% | [5]; [18] 100% | [5]; at 100.0 µM 99% | [6]; at 33.0 µM 99% | [6]; [18] 99% | [6]; at 50.0 µM 72.4% | [6]; at 100.0 µM 99% | [7]; at 33.0 µM 99% | [7]; at 100.0 µM 99% | [8]; [18] 99% | [9]; at 100.0 µM 99% | [10]; [18] 99% | [11]; at 33.0 µM 92% | [11]; [18] 99% | [11]; at 100.0 µM 99% | [12]; at 33.0 µM 80% | [12]; at 100.0 µM 99% | [13]; at 33.0 µM 93% | [13]; at 100.0 µM 99% | [14]; at 33.0 µM 99% | [14]; at 100.0 µM 99% | [15]; [17] 80% | [15]; [18] 99% | [16]; at 33.0 µM 77% | [16]; at 100.0 µM 99%
inactive: [1]; at 1.2 µM 1% | [1]; at 3.7 µM 8% | [1]; at 11.0 µM 32% | [2]; at 1.2 µM -2% | [2]; at 3.7 µM 1% | [2]; at 11.0 µM 14% | [2]; at 33.0 µM 57% | [3]; at 1.2 µM 0% | [3]; at 3.7 µM 34% | [4]; at 1.2 µM 1% | [4]; at 3.7 µM 5% | [4]; at 11.0 µM 20% | [5]; at 1.2 µM 2% | [5]; at 3.7 µM 3% | [5]; [17] 44% | [5]; at 11.0 µM 17% | [5]; at 33.0 µM 51% | [5]; at 50.0 µM 47.3% | [6]; at 1.2 µM 2% | [6]; at 3.7 µM 14% | [6]; [17] 28% | [6]; at 11.0 µM 42% | [7]; at 1.2 µM 3% | [7]; at 3.7 µM 8% | [7]; at 11.0 µM 30% | [8]; [17] 59% | [8]; at 50.0 µM 32.3% | [9]; at 1.2 µM -1% | [9]; at 3.7 µM 0% | [9]; at 11.0 µM 14% | [9]; at 33.0 µM 30% | [10]; [17] 7% | [10]; at 50.0 µM 13.8% | [11]; at 1.2 µM -4% | [11]; at 3.7 µM 1% | [11]; [17] 27% | [11]; at 11.0 µM 18% | [11]; at 50.0 µM -8.05% | [12]; at 1.2 µM 0% | [12]; at 3.7 µM 4% | [12]; at 11.0 µM 17% | [13]; at 1.2 µM -2% | [13]; at 3.7 µM 3% | [13]; at 11.0 µM 18% | [14]; at 1.2 µM 1% | [14]; at 3.7 µM 14% | [14]; at 11.0 µM 45% | [15]; at 50.0 µM 30.4% | [16]; at 1.2 µM 1% | [16]; at 3.7 µM 5% | [16]; at 11.0 µM 19%

CCCC/C=C/C(CC)(C(=O)OCC)C(=O)OCC
inactive: [1]; at 1.2 µM -1% | [1]; at 3.7 µM -2% | [1]; at 11.0 µM -4% | [1]; at 33.0 µM -1% | [1]; at 100.0 µM -2% | [2]; at 1.2 µM -2% | [2]; at 3.7 µM -3% | [2]; at 11.0 µM -5% | [2]; at 33.0 µM -7% | [2]; at 100.0 µM -9% | [3]; at 1.2 µM -2% | [3]; at 3.7 µM 1% | [3]; at 11.0 µM -2% | [3]; at 33.0 µM 3% | [3]; at 100.0 µM 39% | [4]; at 1.2 µM -3% | [4]; at 3.7 µM -1% | [4]; at 11.0 µM -2% | [4]; at 33.0 µM -5% | [4]; at 100.0 µM -3% | [5]; at 1.2 µM -2% | [5]; at 3.7 µM -4% | [5]; [17] -9% | [5]; at 11.0 µM -3% | [5]; at 33.0 µM -3% | [5]; [18] -11% | [5]; at 50.0 µM 3.6% | [5]; at 100.0 µM -6% | [6]; at 1.2 µM 0% | [6]; at 3.7 µM -1% | [6]; [17] 5% | [6]; at 11.0 µM -2% | [6]; at 33.0 µM -1% | [6]; [18] 43% | [6]; at 50.0 µM -11.7% | [6]; at 100.0 µM -1% | [7]; at 1.2 µM -2% | [7]; at 3.7 µM -5% | [7]; at 11.0 µM -2% | [7]; at 33.0 µM -1% | [7]; at 100.0 µM 1% | [8]; [17] -3% | [8]; [18] 33% | [8]; at 50.0 µM 10.6% | [9]; at 1.2 µM -4% | [9]; at 3.7 µM 0% | [9]; at 11.0 µM -6% | [9]; at 33.0 µM -7% | [9]; at 100.0 µM -3% | [10]; [17] 6% | [10]; [18] 24% | [10]; at 50.0 µM 16.6% | [11]; at 1.2 µM 0% | [11]; at 3.7 µM -1% | [11]; [17] 11% | [11]; at 11.0 µM 1% | [11]; at 33.0 µM 6% | [11]; [18] 52% | [11]; at 50.0 µM 24.1% | [11]; at 100.0 µM 11%
